Measured values: PubChem BioAssay (Tox21)
Records with an inconclusive call do not appear. Activity calls are given as the source filed them. The call rests on the fitted dose curve; in most records, active means well fitted curve in the direction sought with a large enough effect in the repeat runs; inconclusive means weak or mixed curves; inactive means no such curve, though single readings can be large; an effect the other way counts as inactive or inconclusive.

What was measured:
[1] = A CellTox Green Cytotoxicity Assay to monitor cytotoxicity in HepG2 cells - 0 hour (AID 1224882); further: nearly all actives have a fitted effect of over 35% in size; further: potency means the concentration at half of the fitted maximal effect; on Cytotoxicity: on the % scale 0 is the no-effect control and ±100 the full control effect
Summary of the method: (§1)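 First, HepG2 cells (600/well) mixed with reagent were plated; second, after 5 h at 37 C they received compounds via pintool; third, fluorescence was measured at 0 h through 40 h at 8 h intervals.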

[2] = A CellTox Green Cytotoxicity Assay to monitor cytotoxicity in HEK293 cells - 8 hour (AID 1224884); further: nearly all actives have a fitted effect of over 35% in size; further: potency means the concentration at half of the fitted maximal effect; on cytotoxicity increase: on the % scale 0 is the no-effect control and ±100 the full control effect
Summary of the method: (§2)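 Dead-cell fluorescence measured kinetically: asymmetric cyanine dye, HEK293, 600 cells/well, 5 h settle, 23 nL cpd/DMSO, 37 C, reads 0–40 h every 8 h.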

[3] = qHTS RealTime-Glo MT Cell Viability Assay in HepG2 cells - 16 hour (AID 1224885); further: on the % scale 0 is the no-effect control and ±100 the full control effect; nearly all actives have a fitted effect of over 50% in size
Summary of the method: (§3)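 HepG2 cells (600/well) were dispensed with RealTime-Glo reagents, incubated 5 h at 37 °C, then treated with compounds in DMSO for up to 40 h. Nonlytic NanoLuc luminescence reflecting viable cells was read at each stated time point.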

[4] = A CellTox Green Cytotoxicity Assay to monitor cytotoxicity in HEK293 cells - 16 hour (AID 1224888); further: nearly all actives have a fitted effect of over 35% in size; further: potency means the concentration at half of the fitted maximal effect; on activity change: on the % scale 0 is the no-effect control and ±100 the full control effect
Summary of the method: as §2

[5] = qHTS RealTime-Glo MT Cell Viability Assay in HepG2 cells - 0 hour (AID 1224889); further: nearly all actives have a fitted effect of over 50% in size; further: potency means the concentration at half of the fitted maximal effect; on activity change, negative = cytotoxicity: on the % scale 0 is the no-effect control and ±100 the full control effect
Summary of the method: as §3

[6] = qHTS assay to identify small molecule antagonists of the estrogen receptor alpha (ER-alpha) signaling pathway using the BG1 cell line in the presence of 0.1 nM 17-beta-estradiol - cell viability counter screen (AID 1259241); further: nearly all actives have a fitted effect of over 40% in size; further: potency means the concentration at half of the fitted maximal effect
Summary of the method: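 Cells were plated and left 24 hr, compounds in DMSO were pinned in, 17beta-estradiol was added to 0.1 nM final, and after 22 hr CellTiter-Fluor reagent was added for 30 min before fluorescence was read.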

[7] = qHTS RealTime-Glo MT Cell Viability Assay in HEK293 cells - 24 hour (AID 1224886); further: nearly all actives have a fitted effect of over 50% in size; further: potency means the concentration at half of the fitted maximal effect
Summary of the method: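 HEK293 cells seeded with NanoLuc/prosubstrate reagent, rested 5 h at 37 C, then dosed and kept at 37 C up to 40 h. Nonlytic real-time luminescence from viable cells read at 0, 8, 16, 24, 32 and 40 h.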

[8] = qHTS RealTime-Glo MT Cell Viability Assay in HEK293 cells - 8 hour (AID 1224887); further: nearly all actives have a fitted effect of over 50% in size; further: potency means the concentration at half of the fitted maximal effect
Summary of the method: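 600 HEK293 cells per well, dispensed already mixed with RealTime-Glo MT reagents. Compound dosing came 5 h later. The same wells were read for luminescence at 0, 8, 16, 24, 32 and 40 h of exposure at 37 C.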

[9] = A CellTox Green Cytotoxicity Assay to monitor cytotoxicity in HepG2 cells - 8 hour (AID 1224890); further: nearly all actives have a fitted effect of over 45% in size; further: potency means the concentration at half of the fitted maximal effect
Summary of the method: as §1

[10] = A CellTox Green Cytotoxicity Assay to monitor cytotoxicity in HepG2 cells - 32 hour (AID 1224883)
Summary of the method: as §1

Clc1ccc(Cn2c(CN3CCCC3)nc3ccccc32)cc1
inactive: Potency [1] | Potency [2] | Potency [3] | Potency [4] | Potency [5] | Potency [6]

CCCCCCCCCc1ccc(OCCOCCO)cc1
inactive: Potency [1] | Potency [5]
active: Potency [7] 1.3 µM | Potency [8] 3.25 µM | Potency [4] 14.5 µM | Potency [6] 8.1 µM

CCN(CC)CCOC(=O)C(Cc1cccc2ccccc12)CC1CCCO1 (stereo not given)
inactive: Potency [2] | Potency [3] | Potency [8] | Potency [4] | Potency [5] | Potency [6]

COc1ccc(S(=O)(=O)N2C(=O)[C@@](c3ccccc3OC)(N3C[C@H](O)C[C@H]3C(=O)N(C)C)c3cc(Cl)ccc32)c(OC)c1
inactive: Potency [1] | Potency [2] | Potency [4] | Potency [5] | Potency [9]
active: Potency [7] 49 µM

O=C(Nc1ccc(S(=O)(=O)N2CCOCC2)cc1)c1cc(Cl)ccc1NS(=O)(=O)c1ccc(Cl)s1
active: Potency [1] 21.3 µM | Potency [2] 23.9 µM | Potency [5] 9.52 µM | Potency [9] 26.8 µM
inactive: Potency [7] | Potency [8]

CCO[Si](CCCCl)(OCC)OCC
inactive: Potency [1] | Potency [2] | Potency [7] | Potency [8] | Potency [4] | Potency [5] | Potency [6]

CC1=CC[C@H](C(C)C)C=C1
inactive: Potency [3] | Potency [7] | Potency [8] | Potency [4] | Potency [5] | Potency [9] | Potency [6]

CN1CCC(N(Cc2cccs2)c2ccccc2)CC1
active: Potency [10] 21.3 µM | Potency [2] 19 µM | Potency [4] 19 µM
inactive: Potency [3] | Potency [7] | Potency [8] | Potency [5] | Potency [6]

O[C@@H](COc1cccc2ncccc12)CN1CCN(C2c3ccccc3[C@@H]3[C@H](c4ccccc42)C3(F)F)CC1 (stereo not given in full)
inactive: Potency [1] | Potency [2] | Potency [4] | Potency [5] | Potency [9]

CC(=O)c1ccc2c(c1)N(CCCN(C)C)c1ccccc1S2
inactive: Potency [1] | Potency [2] | Potency [7] | Potency [8] | Potency [5] | Potency [6]

O=C(Nc1ccccc1)c1ccccc1O
inactive: Potency [1] | Potency [2] | Potency [3] | Potency [8] | Potency [5] | Potency [9] | Potency [6]

CCCCNc1ccc(C(=O)OCCOCCOCCOCCOCCOCCOCCOCCOCCOC)cc1
inactive: Potency [1] | Potency [2] | Potency [3] | Potency [8] | Potency [4] | Potency [5] | Potency [6]

COc1ccc2cccc(CCNC(C)=O)c2c1
inactive: Potency [2] | Potency [3] | Potency [7] | Potency [8] | Potency [4] | Potency [5] | Potency [6]

Cc1oc2c(NC(=O)c3c(Cl)cccc3Cl)cccc2c1C(C)(C)O
inactive: Potency [1] | Potency [2] | Potency [8] | Potency [5] | Potency [9] | Potency [6]

CCCCC(CC)COC(=O)CCCCCCCCC(=O)OCC(CC)CCCC (stereo not given)
inactive: Potency [1] | Potency [2] | Potency [7] | Potency [8] | Potency [5] | Potency [6]

Cc1[nH]c(C)c(Cl)c(=O)c1Cl
inactive: cytotoxicity [1] -3.1% [at 15.8 µM] | cytotoxicity increase [2] -1.54% [at 15.8 µM] | activity change, negative = cytotoxicity [7] -19.4% [at 15.8 µM] | activity change, negative = cytotoxicity [8] -23.4% [at 15.8 µM] | activity change, negative = cytotoxicity [5] -1.76% [at 15.8 µM] | cytotoxicity increase [9] -4.87% [at 15.8 µM] | activity change, negative = cytotoxicity [6] -5.47% [at 19 µM]

C#C[C@]1(O)CC[C@H]2[C@@H]3CCc4cc(OC5CCCC5)ccc4[C@H]3CC[C@@]21C
inactive: Potency [1] | Potency [2] | Potency [4] | Potency [5] | Potency [6]

CCOC(=O)Cc1cccc2ccccc12
active: Potency [10] 21.9 µM
inactive: Potency [2] | Potency [3] | Potency [7] | Potency [8] | Potency [4] | Potency [6]
